Source: the supplement of paper PMC10338343
± gives the standard deviation.

tested on: MILI (PIWIL2) piRISC loaded with piRNA #1 (26 nt); assay: pre-steady-state target cleavage rate (min^-1); guide: piRNA #1 5'p-UGAGGUAGUAGGUUGUAUAGUAUCCA; MIWI and MILI are mouse PIWI proteins and EfPiwi is from a freshwater sponge; tags in brackets are library labels; higher = faster piRNA-guided slicing of the target; settings: auxiliary factor: 500 nM mouse GTSF1
Summary of the method: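 A burst-and-steady-state fit was used to obtain the pre-steady-state cleavage rate. The input data were sequencing reads of uncleaved targets, normalised to depth and to weakly complementary targets, from a […] transcribed, DNA-blocked target RNA library mixed with 1 nM active affinity-purified piRISC holding one synthetic guide, with or without 500 nM GTSF1 partner protein, in HEPES–potassium acetate buffer at 33 °C for 0–8 or 0–960 min. Three trials were pooled and k3 was capped at 0.0001 min^-1.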
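Also: 1 nM active piRISC with 0.1 nM target library at 33 °C single turnover.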

| Sequence | pre-steady-state target cleavage rate |
| --- | --- |
| GGAGACCAUACUAUACUUGCUACUACCUCA | 0.0454 ± 0.0044 |
| GGAGACCUAUCUAUACAACCUACUACAUCA | 0.051 ± 0.0067 |
| GGAGACCUAACUUAUCAACCUACUACCUCA | 0.0153 ± 0.0078 |
| GGAGACCUAUCUAAACAACCUACUACCACA | 0.0926 ± 0.013 |
| GGAGACCUAUCUAUUCAACCUACUACGUCA | 0.0451 ± 0.0089 |
| GGAGACCUUACUAUAGAACCUACUAGCUCA | 0.00445 ± 0.0038 |
| GGAGACCUAUGAUUACAACCUACGACCUCA | 0.00452 ± 0.0036 |
| GGAGACCUAACUAUACUUGCUACUACCUCA | 0.0149 ± 0.0044 |
| GGAGUGGAUACAAUUCAACCUACUACCUCA | 0.178 ± 0.0092 |
| GGAGACCUAUGAUUACAACUUACUACCUCA | 0.00657 ± 0.0024 |
| GGAGACCUAUGAUAUGUUGCUGACUACCUCA | < 0.0001 |
| GGAGACCUUACUAAACAACCUACAACCUCA | 0.178 ± 0.025 |
| GGAGACCUUACUAUACAACCUACAUACCUCA | 0.157 ± 0.011 |
| GGAGACCUAUGAUUACAACCUACUACCUAA | 0.00444 ± 0.003 |
| GGAGACGAUACUAAAGAACCUACUACCUCA | 0.166 ± 0.011 |
| GGAGACCUAACUUUACAACGUACUACCUCA | 0.00988 ± 0.0052 |
| GGAGACCAUACUAUACAUCCUUCUACCUCA | 0.042 ± 0.0097 |
| GGAGACCUAACUAUACAACCUACUACGUGA | 0.0518 ± 0.018 |
| GGAGACCUAUCUAUACAAGGUACUACCUCA | 0.0563 ± 0.0083 |
| GGAGACCUAUGUUAUCAACCUACUACCUCA | 0.0125 ± 0.0029 |

| Sequence | pre-steady-state target cleavage rate |
| --- | --- |
| GGAGACCUAUCUUUACAACCUAGUACCUCA | 0.00897 ± 0.003 |
| GGAGACCAUCACUAUACAACCUACUACCUCA | 0.147 ± 0.021 |
| GGAGACCUAACUAUAGAUCCUACUACCUCA | 0.203 ± 0.026 |
| GGAGACCUAUGAUAUCAACCUAUCUACCUCA | 0.00534 ± 0.002 |
| GGAGACCAUUCUAUUCAACCUACUACCUCA | 0.102 ± 0.012 |
| GGAGACCUAUCUUUACAACCUACUACCACA | 0.105 ± 0.016 |
| GGAGACCUAUCUAUACAGCCUACUACCUCA | 0.0315 ± 0.006 |
| GGAGACGAUACUAAACAACCUACAACCUCA | 0.116 ± 0.013 |
| GGAGACCUAACUAUACUACCUAGUACCUCA | 0.0154 ± 0.0058 |
| GGAGUGGAUACUAUAGUUCCUACUACCUCA | 0.169 ± 0.0095 |
| GGAGACCUAUGUAUACAACCUACUAGCACA | 0.00507 ± 0.0028 |
| GGAGACCUAUGAUAUGUUGCUACUACCUAA | < 0.0001 |
| GGAGACCUAUGAUUACAACCUACUACCUCCA | 0.00682 ± 0.0026 |
| GGAGACCUUACUAUACAACUACUACCUCA | 0.0157 ± 0.0032 |
| GGAGACCUUACUAUACAACCUACAUGGAGA [g8:g22:cont:t1A] | 0.00299 ± 0.0029 |
| GGAGACCUAACAAUACAACCAACUACCUCA | 0.00518 ± 0.004 |
| GGAGACCUUACAAUACAACCUACAACCUCA | 0.111 ± 0.011 |
| GGAGUGCAUUCUAUACAACCUACUACCUCA | 0.13 ± 0.011 |
| GGAGAGGAUUCAAUACAACCUACUACCUCA | 0.132 ± 0.01 |
| GGAGACCUAUGAUUACAAACUACUACCUCA | 0.0225 ± 0.0059 |
